# Assay results from the supplement of paper PMC10849652.
# Of roughly 7,900 targets only a part is listed; those with a hit were picked by preference. About 0.6% of all pairs of compound and target were hits. Unmarked numbers belong to inactive results.
# Experiments:
# Test in all cases: log2 fold change, soluble protein after heating vs DMSO (PISA); higher = thermal stabilisation; K562 cells, 10 uM, 30 min; active = over 0.2 and 3.5 SD of the protein, either way, in both replicates (recomputed)
# [1] = compound: CS(=O)(=O)c1ccc(-c2cnc(N)c(C(=O)Nc3ccccc3)n2)cc1
# Procedure, shortened: (§1)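 For each measurement, 10 μM compound was applied for 30 min to K562 cells at 2×10^6 cells/mL. Aliquots were heated for 3 min across 48°C-58°C, pooled, and extracted in PBS with 0.5% NP-40 at 4°C; the supernatant after 21,000xg for 90 min was soluble protein. This was quantified by TMTpro 16plex LC-MS/MS with channel sums equalised, and thermal stability was reported relative to control samples from duplicates, on a log2 fold-change scale.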
# crizotinib = compound: C[C@@H](Oc1cc(-c2cnn(C3CCNCC3)c2)cnc1N)c1c(Cl)ccc(F)c1Cl [crizotinib]
# Procedure, shortened: as §1
# [2] = compound: C[C@@H]1COCCN1C2=NC(=NC(=C2)C3(CC3)S(=O)(=O)C)C4=C5C=CNC5=CC=C4
# Procedure, shortened: as §1
# [3] = compound: C[C@H](C1=CC=C(C=C1)C(=O)NC2=C3C=CNC3=NC=C2)N
# Procedure, shortened: as §1
# duvelisib = compound: C[C@H](Nc1ncnc2nc[nH]c12)c1cc2cccc(Cl)c2c(=O)n1-c1ccccc1 [duvelisib]
# Procedure, shortened: as §1
# gandotinib = compound: Cc1cc(Nc2cc(CN3CCOCC3)c3nc(C)c(Cc4ccc(Cl)cc4F)n3n2)n[nH]1 [gandotinib]
# Procedure, shortened: as §1
# tozasertib = compound: Cc1cc(Nc2cc(N3CCN(C)CC3)nc(Sc3ccc(NC(=O)C4CC4)cc3)n2)n[nH]1 [tozasertib]
# Procedure, shortened: as §1
# [4] = compound: Cc1cc(SCc2sc(-c3ccc(C(F)(F)F)cc3)nc2C)ccc1OCC(=O)O
# Procedure, shortened: as §1
# doramapimod = compound: Cc1ccc(-n2nc(C(C)(C)C)cc2NC(=O)Nc2ccc(OCCN3CCOCC3)c3ccccc23)cc1 [doramapimod]
# Procedure, shortened: as §1
# ispinesib = compound: Cc1ccc(C(=O)N(CCCN)[C@@H](c2nc3cc(Cl)ccc3c(=O)n2Cc2ccccc2)C(C)C)cc1 [ispinesib]
# Procedure, shortened: as §1
# Sequence of UniProt Q96LT7 (Q96LT7 whole entry, looked up): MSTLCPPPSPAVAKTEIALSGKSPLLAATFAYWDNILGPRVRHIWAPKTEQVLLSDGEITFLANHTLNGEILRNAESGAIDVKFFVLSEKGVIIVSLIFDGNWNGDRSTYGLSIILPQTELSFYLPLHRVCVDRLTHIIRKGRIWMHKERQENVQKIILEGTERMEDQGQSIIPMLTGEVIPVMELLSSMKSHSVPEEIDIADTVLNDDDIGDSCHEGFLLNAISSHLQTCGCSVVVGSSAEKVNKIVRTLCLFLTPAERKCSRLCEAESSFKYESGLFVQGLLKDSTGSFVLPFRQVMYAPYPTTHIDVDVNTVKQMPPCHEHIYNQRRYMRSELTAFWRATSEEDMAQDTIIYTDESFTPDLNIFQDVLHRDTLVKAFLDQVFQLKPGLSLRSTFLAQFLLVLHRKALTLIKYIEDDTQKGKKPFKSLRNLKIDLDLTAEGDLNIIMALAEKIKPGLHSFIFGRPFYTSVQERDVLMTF
# Sequence of UniProt P27708 (P27708 whole entry, looked up): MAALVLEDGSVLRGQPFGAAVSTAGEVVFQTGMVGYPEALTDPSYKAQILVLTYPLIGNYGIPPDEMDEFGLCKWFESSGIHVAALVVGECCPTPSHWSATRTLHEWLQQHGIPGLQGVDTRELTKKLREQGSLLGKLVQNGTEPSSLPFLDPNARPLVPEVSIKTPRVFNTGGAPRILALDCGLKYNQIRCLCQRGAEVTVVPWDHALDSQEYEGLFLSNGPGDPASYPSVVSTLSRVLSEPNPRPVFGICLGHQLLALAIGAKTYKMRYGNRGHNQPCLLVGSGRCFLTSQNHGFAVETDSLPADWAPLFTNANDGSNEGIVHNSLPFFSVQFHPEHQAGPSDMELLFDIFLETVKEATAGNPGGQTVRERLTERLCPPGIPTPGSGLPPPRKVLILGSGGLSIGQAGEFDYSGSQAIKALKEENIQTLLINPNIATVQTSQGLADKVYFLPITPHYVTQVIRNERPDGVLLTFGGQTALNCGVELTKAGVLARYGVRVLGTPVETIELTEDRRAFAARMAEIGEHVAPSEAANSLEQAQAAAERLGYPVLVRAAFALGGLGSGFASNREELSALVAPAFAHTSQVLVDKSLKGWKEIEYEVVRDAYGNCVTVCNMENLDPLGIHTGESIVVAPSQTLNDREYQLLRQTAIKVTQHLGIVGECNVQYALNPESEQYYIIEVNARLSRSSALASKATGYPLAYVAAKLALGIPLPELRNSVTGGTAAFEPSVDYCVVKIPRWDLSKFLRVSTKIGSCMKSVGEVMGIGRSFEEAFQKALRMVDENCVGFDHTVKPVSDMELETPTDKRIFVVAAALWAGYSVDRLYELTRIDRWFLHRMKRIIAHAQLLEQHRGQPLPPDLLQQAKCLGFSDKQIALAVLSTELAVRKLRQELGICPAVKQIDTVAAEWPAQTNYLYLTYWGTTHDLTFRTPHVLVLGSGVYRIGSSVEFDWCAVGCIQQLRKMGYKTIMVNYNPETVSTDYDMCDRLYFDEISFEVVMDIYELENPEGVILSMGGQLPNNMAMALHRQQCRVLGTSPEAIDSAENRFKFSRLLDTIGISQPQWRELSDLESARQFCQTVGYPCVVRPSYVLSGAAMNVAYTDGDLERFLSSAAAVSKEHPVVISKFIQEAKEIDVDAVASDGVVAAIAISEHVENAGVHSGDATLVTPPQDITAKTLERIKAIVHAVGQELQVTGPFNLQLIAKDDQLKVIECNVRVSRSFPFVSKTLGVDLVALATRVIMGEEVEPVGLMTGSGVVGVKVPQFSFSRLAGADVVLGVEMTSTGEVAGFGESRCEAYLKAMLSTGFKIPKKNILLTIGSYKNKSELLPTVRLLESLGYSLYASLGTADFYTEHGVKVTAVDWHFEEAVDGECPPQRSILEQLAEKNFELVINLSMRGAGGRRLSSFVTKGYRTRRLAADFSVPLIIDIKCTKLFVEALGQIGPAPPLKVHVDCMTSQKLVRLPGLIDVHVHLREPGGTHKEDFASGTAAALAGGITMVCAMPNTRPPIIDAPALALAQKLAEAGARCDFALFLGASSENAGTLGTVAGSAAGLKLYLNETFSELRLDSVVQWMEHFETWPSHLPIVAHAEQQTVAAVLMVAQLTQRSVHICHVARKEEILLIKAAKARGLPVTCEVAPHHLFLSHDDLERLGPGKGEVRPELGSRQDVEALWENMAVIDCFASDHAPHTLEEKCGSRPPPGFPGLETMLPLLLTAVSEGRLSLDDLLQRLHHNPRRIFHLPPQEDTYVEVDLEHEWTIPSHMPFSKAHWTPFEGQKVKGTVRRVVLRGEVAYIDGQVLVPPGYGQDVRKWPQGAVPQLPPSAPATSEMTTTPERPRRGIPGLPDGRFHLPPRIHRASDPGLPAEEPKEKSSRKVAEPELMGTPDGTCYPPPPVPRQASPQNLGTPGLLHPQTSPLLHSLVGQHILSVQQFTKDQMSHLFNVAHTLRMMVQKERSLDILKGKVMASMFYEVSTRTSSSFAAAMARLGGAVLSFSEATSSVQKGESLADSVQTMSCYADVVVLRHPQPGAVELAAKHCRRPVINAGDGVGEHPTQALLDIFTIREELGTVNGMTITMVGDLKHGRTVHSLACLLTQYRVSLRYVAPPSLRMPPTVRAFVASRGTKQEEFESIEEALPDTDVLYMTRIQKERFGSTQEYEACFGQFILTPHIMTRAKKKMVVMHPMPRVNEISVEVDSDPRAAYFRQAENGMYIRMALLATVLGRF
# Sequence of UniProt O75153 (O75153 whole entry, looked up): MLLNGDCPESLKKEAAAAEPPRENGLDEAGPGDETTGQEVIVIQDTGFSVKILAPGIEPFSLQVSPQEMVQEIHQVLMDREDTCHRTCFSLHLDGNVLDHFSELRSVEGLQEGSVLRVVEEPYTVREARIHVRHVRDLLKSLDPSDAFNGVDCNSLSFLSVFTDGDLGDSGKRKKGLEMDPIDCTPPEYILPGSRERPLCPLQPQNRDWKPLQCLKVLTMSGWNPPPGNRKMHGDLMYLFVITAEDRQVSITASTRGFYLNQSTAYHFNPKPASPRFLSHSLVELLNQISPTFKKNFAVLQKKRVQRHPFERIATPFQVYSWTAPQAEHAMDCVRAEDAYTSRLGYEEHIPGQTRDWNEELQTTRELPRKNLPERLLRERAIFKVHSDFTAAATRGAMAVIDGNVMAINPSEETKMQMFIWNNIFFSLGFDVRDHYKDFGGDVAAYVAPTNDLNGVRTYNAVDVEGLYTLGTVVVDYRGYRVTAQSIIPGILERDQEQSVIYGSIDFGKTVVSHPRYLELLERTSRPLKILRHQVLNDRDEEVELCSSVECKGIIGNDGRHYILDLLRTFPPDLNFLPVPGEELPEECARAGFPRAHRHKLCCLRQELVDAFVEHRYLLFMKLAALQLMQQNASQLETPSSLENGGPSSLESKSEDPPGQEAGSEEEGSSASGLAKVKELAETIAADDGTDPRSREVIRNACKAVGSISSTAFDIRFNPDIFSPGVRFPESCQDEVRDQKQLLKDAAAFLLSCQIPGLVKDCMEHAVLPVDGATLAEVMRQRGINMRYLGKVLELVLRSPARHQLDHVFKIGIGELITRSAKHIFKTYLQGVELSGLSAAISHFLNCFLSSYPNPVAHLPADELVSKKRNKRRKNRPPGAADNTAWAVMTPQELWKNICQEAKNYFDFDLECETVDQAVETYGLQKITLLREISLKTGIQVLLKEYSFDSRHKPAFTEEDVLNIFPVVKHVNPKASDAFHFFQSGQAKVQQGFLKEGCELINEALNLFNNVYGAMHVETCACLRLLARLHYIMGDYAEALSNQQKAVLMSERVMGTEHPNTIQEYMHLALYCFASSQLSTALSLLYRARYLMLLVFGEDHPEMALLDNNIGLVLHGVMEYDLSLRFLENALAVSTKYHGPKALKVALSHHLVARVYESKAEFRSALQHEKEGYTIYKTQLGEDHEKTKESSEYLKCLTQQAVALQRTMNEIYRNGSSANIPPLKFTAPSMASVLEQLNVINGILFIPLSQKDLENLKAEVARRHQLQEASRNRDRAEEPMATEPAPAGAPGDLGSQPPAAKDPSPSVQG
# Sequence of UniProt Q14677 (Q14677 whole entry, looked up): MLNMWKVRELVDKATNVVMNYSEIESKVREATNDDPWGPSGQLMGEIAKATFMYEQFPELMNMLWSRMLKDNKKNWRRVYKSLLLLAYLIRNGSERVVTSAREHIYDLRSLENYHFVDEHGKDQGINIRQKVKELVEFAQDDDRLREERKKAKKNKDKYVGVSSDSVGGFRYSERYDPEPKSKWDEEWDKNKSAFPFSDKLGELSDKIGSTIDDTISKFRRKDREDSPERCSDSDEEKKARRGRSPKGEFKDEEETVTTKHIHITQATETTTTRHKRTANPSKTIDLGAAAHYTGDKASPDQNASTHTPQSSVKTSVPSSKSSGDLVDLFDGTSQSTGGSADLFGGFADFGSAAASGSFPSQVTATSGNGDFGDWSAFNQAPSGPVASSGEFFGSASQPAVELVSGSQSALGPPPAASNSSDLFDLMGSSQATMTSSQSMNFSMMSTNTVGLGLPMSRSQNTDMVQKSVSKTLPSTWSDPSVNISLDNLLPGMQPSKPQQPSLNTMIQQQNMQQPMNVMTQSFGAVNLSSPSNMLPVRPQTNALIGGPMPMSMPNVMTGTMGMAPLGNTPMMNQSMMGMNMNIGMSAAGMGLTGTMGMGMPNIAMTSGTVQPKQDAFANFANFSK
# Sequence of UniProt P11802 (P11802 whole entry, looked up): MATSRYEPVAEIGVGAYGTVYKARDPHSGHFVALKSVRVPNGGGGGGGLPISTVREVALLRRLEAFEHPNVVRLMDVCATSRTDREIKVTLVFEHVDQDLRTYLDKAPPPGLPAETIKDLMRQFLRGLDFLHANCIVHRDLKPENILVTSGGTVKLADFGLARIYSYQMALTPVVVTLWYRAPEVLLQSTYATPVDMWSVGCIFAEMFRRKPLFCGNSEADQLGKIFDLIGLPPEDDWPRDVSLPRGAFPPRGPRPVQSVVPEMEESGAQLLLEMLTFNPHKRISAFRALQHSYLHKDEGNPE
# Sequence of UniProt P51636 (P51636 whole entry, looked up): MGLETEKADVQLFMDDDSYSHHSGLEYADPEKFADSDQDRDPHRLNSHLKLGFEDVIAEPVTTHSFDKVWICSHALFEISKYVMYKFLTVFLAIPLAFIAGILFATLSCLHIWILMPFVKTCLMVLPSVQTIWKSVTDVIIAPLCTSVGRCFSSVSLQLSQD
Target,log2 fold change [1],log2 fold change (crizotinib),log2 fold change [2],log2 fold change [3],log2 fold change (duvelisib),log2 fold change (gandotinib),log2 fold change (tozasertib),log2 fold change [4],log2 fold change (doramapimod),log2 fold change (ispinesib)
CHMP4B (UniProt Q9H444),-0.067,-0.036,-0.011,-0.022,-0.004,-0.075,-0.037,-0.014,0.005,-0.008
CLUH (UniProt O75153),-0.001,-0.094,0.348 (active),0.094,0.698 (active),-0.037,-0.024,0.01,0.02,0.043
CNN2 (UniProt Q99439),-0.003,-0.058,0.058,-0.005,-0.017,-0.088,0.092,0.012,0.007,-0.059
CRLF3 (UniProt Q8IUI8),0.053,-0.015,0.048,0.017,0.076,0.016,0.021,0.019,0.138,-0.059
CCNT1 (UniProt O60563),-0.124,-0.088,-0.098,0.13,-0.076,-0.1,-0.075,0.076,0.181,-0.277
C9orf72 (UniProt Q96LT7),0.058,-0.134,-0.024,-0.048,0.008,-0.313 (active),-0.019,0.057,0.01,0.04
CNOT4 isoform 6 (UniProt O95628),0.007,0.031,0.056,-0.076,0.06,-0.005,-0.009,0.014,-0.02,0.066
CALCOCO2 isoform 4 (UniProt Q13137),0.026,-0.355 (active),-0.106,0.024,0.042,0.071,0.115,-0.037,-0.002,-0.262
CTBS (UniProt Q01459),-0.05,-0.166,-0.078,0.04,0.017,-0.078,0.069,-0.018,0.009,-0.092
CDAN1 (UniProt Q8IWY9),0.058,0.024,0.175,0.066,0.025,-0.054,-0.098,0.008,0.034,-0.02
COA6 isoform 2 (UniProt Q5JTJ3),0.026,-0.001,-0.07,-0.155,0.068,0.082,0.109,0.159,0,0.035
CASC3 (UniProt O15234),-0.228,0.537 (active),-0.412 (active),0.243,0.065,0.484 (active),-0.088,-0.067,-0.025,-0.094
CPQ (UniProt Q9Y646),-0.013,-0.023,-0.001,0.049,-0.113,0.055,0.004,-0.058,0.03,0.011
COX15 (UniProt Q7KZN9),-0.008,-0.015,0.041,0.006,0.035,-0.07,-0.029,-0.033,-0.023,-0.016
CSNK1D (UniProt P48730),0.12,-0.103,-0.246,0.055,-0.039,0.054,-0.028,0.069,0.109,-0.116
CAD (UniProt P27708),0.014,-0.271 (active),0,0.033,-0.013,-0.013,-0.115,0.053,-0.028,-0.106
C4orf33 (UniProt Q8N1A6),0.025,-0.098,0.001,-0.209,0.033,0.019,-0.093,0.005,-0.003,-0.038
CDKN2AIP (UniProt Q9NXV6),-0.053,0.01,-0.132,-0.004,0.031,-0.012,-0.024,0.021,-0.019,0.048
CDC26 (UniProt Q8NHZ8),0.036,0.153,0.016,0.212,-0.097,-0.033,0.096,-0.021,-0.017,0.406
CPT2 (UniProt P23786),0.701 (active),-0.42,0.06,-0.01,0.069,0.119,-0.049,1.04 (active),-0.019,-0.306
CPSF6 isoform 2 (UniProt Q16630),-0.014,-0.025,0.075,-0.292 (active),-0.004,-0.034,-0.03,-0.012,0.004,0.11
CHP1 (UniProt Q99653),0.025,0.109,-0.061,-0.027,0.044,0.022,0.075,-0.026,-0.021,0.25
CHST10 (UniProt O43529),0.235,-0.206,0.014,0.009,,0.087,-0.037,,0.015,-0.009
CLINT1 isoform 3 (UniProt Q14677),-0.019,0.02,,0.159,-0.029,0.047,-0.025,-0.097,0.012,-0.001
CLASP2 isoform 3 (UniProt O75122),-0.035,-0.201,0.044,-0.029,0.047,-0.314 (active),-0.06,0.074,-0.007,-0.054
CAV2 (UniProt P51636),-0.067,-0.087,,,0.075,0.043,-0.115,0.035,0.13,
CDK4 (UniProt P11802),0.108,-0.108,-0.152,0.377,0.104,,,0.021,0.079,0.094
CCNH (UniProt P51946),-0.033,0.033,0.048,-0.031,0.037,0.013,0.046,-0.01,-0.086,0.098
COMMD1 (UniProt Q8N668),-0.108,-0.022,-0.092,,,0.42 (active),-0.049,,0.009,-0.112
CHAC2 (UniProt Q8WUX2),0.026,0.048,0.021,-0.071,0.04,-0.014,0.059,0.008,-0.021,0.071
